# Results taken from PubChem BioAssay (NCATS).
# Values joined by “and” are separate entries in the source; they are usually repeats but may differ in a detail not shown here. Equal entries are not always repeated. A number with no mark means an inactive call. Results filed as inconclusive are left out. Active and inactive are the calls of the source. Unless noted, the call rests on the fitted dose curve; in most records, active means well fitted curve in either direction with a large enough effect (not every such curve was filed as active); inconclusive means small, poorly fitted or top-dose-only effect, or another doubt; inactive means flat fitted curve, though single readings scatter.
# Assays:
# [1] = biological target: Lysosomal acid glucosylceramidase (Homo sapiens) (UniProt P04062); experiment: Glucocerebrosidase-p2 (AID 348; in the data active means potency below about 10 µM; further: potency means the concentration at half of the fitted maximal effect); details: purified GBA, blue fluorogenic substrate, 40 min
# Summary of the method: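 Compounds titrated from 0.6 nM upwards against 0.2 nM enzyme in pH 5.9 citric acid/KH2PO4, taurocholate, tween-20; blue fluorogenic substrate 80 uM, 40 min room temperature, stopped and read Ex 365/Em 440 for AC50.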
# [2] = AP1 Signaling Pathway (AID 357); details: ME-180 AP-1-bla reporter, EGF-induced, beta-lactamase ratio, 5 h;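 further: ME-180 reporter cells stimulated with EGF at its EC50 level; on the % scale 0 is the no-effect control and ±100 the full control effect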
# Summary of the method: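 Cells are seeded overnight, exposed to compound titrations and an EC50 level of EGF for 5 hours at 37 °C, then loaded with CCF4 dye for 2.5 hours. Beta-lactamase activity under the AP-1 element is read as a blue/green ratio.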
# [3] = Stat Signaling Pathway (AID 446); details: ME-180 SIE beta-lactamase reporter, IL-6 stimulated, 5 h;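 further: ME-180 cervical cancer cells given 40 pM IL-6 alongside compound; SIE-controlled beta-lactamase reporter measured as 460/530 nm FRET emission ratio; on the % scale 0 is the no-effect control and ±100 the full control effect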
# Summary of the method: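 Reporter line: ME-180 cervical carcinoma, SIE-beta-lactamase. Treatment: compound with 40 pM IL-6, 5 hrs, 37 C, in low-serum OPTI-MEM with 10 mM HEPES pH 7.3. Detection: 460/530 nm fluorescence.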
# [4] = biological target: Glucocorticoid receptor (Homo sapiens) (UniProt P04150); experiment: GR-GFP Redistribution (AID 450;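 active means compounds whose dose series gives a full or clear partial fitted curve of increased nuclear translocation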; further: potency means the concentration at half of the fitted maximal effect); details: U2OS GR-GFP nuclear translocation, laser cytometry, 2 h
# [5] = biological target: Glucocorticoid receptor (Homo sapiens) (UniProt P04150); experiment: GR-EFC Redistribution (AID 451; calls by dose curve; further: potency means the concentration at half of the fitted maximal effect); details: CHO-K1 GR-EFC translocation, beta-gal luminescence, 2 h
# Summary of the method: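 Translocation of GR-ED fusion to nuclear EA restores b-gal, read by luminescence after 1 h room-temperature detection. Engineered CHO-K1 biosensor cells, 1,000/well, exposed 2 h at 37 C to titrations up to 46 uM final.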
# [6] = biological target: Mitogen-activated protein kinase 10 (Mus musculus) (UniProt Q61831); experiment: JNK3 AlphaScreen Assay (AID 530); details: JNK3 lysate, c-Jun phosphorylation; series mostly up to 57.1 µM;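 further: kinase came from lysate of stimulated human HepG2 cells; signal reports phosphorylation of biotinylated GST-cJun 1-79 at Ser73 with 10 µM ATP; on the % scale 0 is the no-effect control and ±100 the full control effect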
# Summary of the method: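 Room-temperature AlphaScreen kinase assay; pre-activated HepG2 lysate as JNK3 source, biotin-GST-cJun(1-79) substrate, 10 uM ATP, compound 15 min preincubation.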
# [7] = biological target: 3',5'-cyclic-AMP phosphodiesterase 4B (Homo sapiens) (UniProt Q07343); experiment: qHTS Assay for Inhibitors of PDE-IV (AID 607; active means well fitted activation curve with a large enough effect in the main read-out, with a control signal flat, not every such curve was filed as active; further: % of control where 0% means no effect); details: HEK293 ACTOne CNG channel cells, membrane potential fluorescence; series mostly up to 22.9 µM
# Summary of the method: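 Cell-based read-out of cAMP via a modified cyclic nucleotide-gated channel and membrane potential dye (535/590 nm) in HEK293 cells expressing PDE4 endogenously. Compounds tested up to 22.9 uM final; 100 uM RO 20-1724 reference.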
# [8] = biological target: Cytochrome P450 1A2 (Homo sapiens) (UniProt P05177); experiment: p450-cyp1a2 (AID 410; calls by dose curve;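 further: -100% = full effect of reference inhibitor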); details: recombinant CYP1A2, luciferin-ME demethylation, luminescence; series mostly up to 11.4 µM
# Summary of the method: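 Inhibition was calculated relative to 57 uM furafylline (full inhibition). The reaction used human CYP1A2 at 20nM with Luciferin-ME at its Km, 100uM, driven by an NADPH-regenerating system for 60 min at room temperature.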
# [9] = NFAT Signaling Pathway (AID 444); details: Jurkat NFAT-bla M1, carbachol, beta-lactamase ratio, 5 h;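 further: carbachol stimulus at about its EC50 of 1 µM final; on the % scale 0 is the no-effect control and ±100 the full control effect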
# Summary of the method: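 Read-out: CCF4 FRET ratio (460 nm/530 nm) after 1 h RT dye loading, used for %activity and AC50 from titration series. Cells: Jurkat NFAT-β-lactamase/M1 line, treated with compound plus 1 uM carbachol for 5 h, 37 °C.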
# [10] = biological target: Guanine nucleotide-binding protein G(i) subunit alpha-1 (Homo sapiens) (UniProt P63096); experiment: qHTS Assay for Inhibitors of RGS12 GoLoco Motif Activity (Green Fluorophore) (AID 879; active means well fitted curve in the direction sought with a large enough effect; an effect the other way counts as inactive or inconclusive;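 further: 0% = labeled peptide with Gαi1 and full inhibition = labeled peptide alone without protein; negative values mean loss of peptide binding seen as reduced polarization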); details: Galphai1/FITC-RGS12 GoLoco peptide, fluorescence polarization; series mostly up to 57.1 µM
# Summary of the method: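 Fluorescence polarization assay: 50 nM Gαi1 with 10 nM FITC-labeled RGS12 GoLoco peptide in 10 mM Tris pH 7.5, 150 mM NaCl, 0.1 mM GDP, 0.05% NP40, 10 min at room temperature with compound.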
# [11] = qHTS Assay for Identification of Small Molecule Agonists for Thrombopoietin (TPO) Signaling Pathway (AID 917; active means well fitted curve in the direction sought with a large enough effect; an effect the other way counts as inactive or inconclusive; further: on the % scale 0 is the no-effect control and ±100 the full control effect); details: TPO signaling pathway reporter cells, agonist qHTS; series mostly up to 38.5 µM
# Summary of the method: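 Murine Ba/F3 cells expressing human TPO receptor and GPIIb-promoter luciferase, IL-3-starved overnight, given compound plus TPO at 26 pM (EC50). After 24 h at 37 C, 5% CO2, luminescence read.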
# [12] = biological target: Muscarinic acetylcholine receptor M1 (Rattus norvegicus) (UniProt P08482); experiment: qHTS Assay for Antagonists of Acetylcholine Muscarinic M1 Receptor: Measurement of IP-One Response (AID 944; active means well fitted curve in the direction sought with a large enough effect; an effect the other way counts as inactive or inconclusive; further: nearly all actives have a fitted effect of over 75% in size); details: CHO-M1 cells, IP-One HTRF, antagonist mode; series mostly up to 46.1 µM
# Summary of the method: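 Steps: plate transfected CHO-M1 cells overnight; add test compound, 10 min; add carbachol (200 nM, EC80) in stimulation buffer with LiCl; incubate 30 min; add labelled IP1 tracer and anti-IP1 antibody in lysis buffer; read HTRF after 10 min.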
# [13] = biological target: Pyruvate kinase (Leishmania mexicana) (UniProt Q27686); experiment: qHTS Validation Assay for Inhibitors of Leishmania Mexicana Pyruvate Kinase (AID 945; active means well fitted curve in the direction sought with a large enough effect; an effect the other way counts as inactive or inconclusive;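 further: 0% = DMSO only neutral control wells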); details: purified L. mexicana pyruvate kinase, enzyme activity, E451W mutant enzyme; series mostly up to 57.5 µM
# Summary of the method: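 Read-out: luminescence from PKLight stop/detection reagent, data normalized to DMSO. Reaction: 0.2 nM E451W LmPYK, 0.5 mM PEP, 0.1 mM ADP, pH 7.2, 1 h room temperature.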
# [14] = biological target: Pyruvate kinase PKM (Homo sapiens) (UniProt P14618); experiment: qHTS Assay for Activators of Human Muscle Pyruvate Kinase (AID 954; active means well fitted curve in the direction sought with a large enough effect, not every such curve was filed as active;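 further: 0% = uninhibited enzyme and -100% = no enzyme or full thiadiazolimine inhibition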); details: purified human muscle pyruvate kinase, luciferase-coupled luminescence, 1 h; series mostly up to 57.5 µM
# Summary of the method: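 Human PKM2 activity is measured as ATP generation, detected by luciferase-coupled luminescence. The enzyme (0.1 nM) acts on 0.5 mM PEP and 0.1 mM ADP for 1 h at ambient temperature; data are normalized to uninhibited and full-inhibition wells.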
# [15] = biological target: Cytochrome P450 2C9 (Homo sapiens) (UniProt P11712); experiment: qHTS Assay for Inhibitors and Substrates of Cytochrome P450 2C9 (AID 883; active means well fitted curve in the direction sought with a large enough effect; an effect the other way counts as inactive or inconclusive; further: on the % scale 0 is the no-effect control and ±100 the full control effect; nearly all actives have a fitted effect of over 60% in size); details: recombinant CYP2C9, luciferin-H luminescence, 60 min; series mostly up to 57.1 µM
# Summary of the method: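 Luminescent read-out of deoxyluciferin hydroxylation, normalized to 57uM sulphaphenazole (AC100). Reaction: 10nM enzyme, 100uM Luciferin-H (equal to KM), 25mM KPO4, 10 min compound preincubation, then 60 min with NADPH regeneration, both at 37C.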
# [16] = biological target: Cytochrome P450 2D6 (Homo sapiens) (UniProt P10635); experiment: qHTS Assay for Inhibitors and Substrates of Cytochrome P450 2D6 (AID 891; active means well fitted curve in the direction sought with a large enough effect; an effect the other way counts as inactive or inconclusive; further: nearly all actives have a fitted effect of over 60% in size; further: potency means the concentration at half of the fitted maximal effect); details: recombinant CYP2D6, luciferin-ME EGE luminescence; series mostly up to 11.4 µM
# Summary of the method: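 Human CYP2D6 (5 nM) with 30 uM Luciferin-ME EGE (at Km) in 100 mM KPO4, compound preincubated 10 min, then NADPH regeneration system for 60 min at room temperature. Luciferin read by luminescence; normalized to 1.43 uM quinidine.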
# [17] = biological target: Cytochrome P450 2C19 (Homo sapiens) (UniProt P33261); experiment: qHTS Assay for Inhibitors and Substrates of Cytochrome P450 2C19 (AID 899; active means well fitted curve in the direction sought with a large enough effect; an effect the other way counts as inactive or inconclusive; further: on the % scale 0 is the no-effect control and ±100 the full control effect; nearly all actives have a fitted effect of over 60% in size); details: recombinant CYP2C19, luciferin-H EGE luminescence; series mostly up to 11.4 µM
# Summary of the method: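 Luminescence readout of luciferin formed from 10uM Luciferin-H EGE (KM level) by 5 nM CYP2C19 in 50mM KPO4. 60 min NADPH-driven reaction at 37C after 10 min compound preincubation; data scaled to 57uM ketoconazole inhibition.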
# [18] = biological target: Cytochrome P450 3A4 (Homo sapiens) (UniProt P08684); experiment: qHTS Assay for Activators of Cytochrome P450 3A4 (AID 885; active means well fitted curve in the direction sought with a large enough effect; an effect the other way counts as inactive or inconclusive; further: nearly all actives have a fitted effect of over 65% in size); details: recombinant CYP3A4, Luciferin-PPXE luminescence, 60 min; series mostly up to 57.1 µM
# Summary of the method: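 Signal was normalized against complete inhibition by 57 uM ketoconazole. The reaction used 20nM CYP3A4 with 25uM Luciferin-PPXE, 10-min compound preincubation and a 60-min NADPH-supported step at RT.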
# [19] = at 7.69 µM (top of the series) unless noted
# Chain of Cytochrome P450 1A2 (Homo sapiens) (P05177 whole entry, looked up): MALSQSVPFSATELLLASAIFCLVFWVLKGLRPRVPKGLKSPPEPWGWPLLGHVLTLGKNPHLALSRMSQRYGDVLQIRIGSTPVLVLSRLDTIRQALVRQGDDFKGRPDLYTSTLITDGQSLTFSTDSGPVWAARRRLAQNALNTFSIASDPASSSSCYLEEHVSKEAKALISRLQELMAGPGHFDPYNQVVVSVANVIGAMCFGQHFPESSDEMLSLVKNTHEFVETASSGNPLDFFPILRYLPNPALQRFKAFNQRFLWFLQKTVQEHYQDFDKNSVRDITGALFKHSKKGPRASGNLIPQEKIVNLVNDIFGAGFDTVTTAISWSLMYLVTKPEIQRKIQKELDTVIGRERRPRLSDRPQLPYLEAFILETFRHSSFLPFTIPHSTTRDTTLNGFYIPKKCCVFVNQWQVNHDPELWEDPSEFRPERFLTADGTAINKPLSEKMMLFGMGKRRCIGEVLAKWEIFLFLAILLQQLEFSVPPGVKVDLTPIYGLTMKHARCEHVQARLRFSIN
# Chain of Lysosomal acid glucosylceramidase (Homo sapiens) (P04062 whole entry, looked up): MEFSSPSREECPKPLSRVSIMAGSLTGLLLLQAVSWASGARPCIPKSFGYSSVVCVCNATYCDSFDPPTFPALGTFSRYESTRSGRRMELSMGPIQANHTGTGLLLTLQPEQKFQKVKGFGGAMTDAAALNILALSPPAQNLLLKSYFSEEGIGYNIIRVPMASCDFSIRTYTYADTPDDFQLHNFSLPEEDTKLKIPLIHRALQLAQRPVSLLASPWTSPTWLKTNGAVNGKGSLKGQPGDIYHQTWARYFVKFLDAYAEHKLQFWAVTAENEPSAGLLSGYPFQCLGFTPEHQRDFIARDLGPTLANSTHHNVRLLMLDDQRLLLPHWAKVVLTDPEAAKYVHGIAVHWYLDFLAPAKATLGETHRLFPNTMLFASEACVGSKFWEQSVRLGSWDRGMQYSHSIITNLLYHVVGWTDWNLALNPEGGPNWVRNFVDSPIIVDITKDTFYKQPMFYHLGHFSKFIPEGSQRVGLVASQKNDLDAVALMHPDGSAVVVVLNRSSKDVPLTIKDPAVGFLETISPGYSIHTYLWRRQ
# Chain of 3',5'-cyclic-AMP phosphodiesterase 4B (Homo sapiens) (Q07343 whole entry, looked up): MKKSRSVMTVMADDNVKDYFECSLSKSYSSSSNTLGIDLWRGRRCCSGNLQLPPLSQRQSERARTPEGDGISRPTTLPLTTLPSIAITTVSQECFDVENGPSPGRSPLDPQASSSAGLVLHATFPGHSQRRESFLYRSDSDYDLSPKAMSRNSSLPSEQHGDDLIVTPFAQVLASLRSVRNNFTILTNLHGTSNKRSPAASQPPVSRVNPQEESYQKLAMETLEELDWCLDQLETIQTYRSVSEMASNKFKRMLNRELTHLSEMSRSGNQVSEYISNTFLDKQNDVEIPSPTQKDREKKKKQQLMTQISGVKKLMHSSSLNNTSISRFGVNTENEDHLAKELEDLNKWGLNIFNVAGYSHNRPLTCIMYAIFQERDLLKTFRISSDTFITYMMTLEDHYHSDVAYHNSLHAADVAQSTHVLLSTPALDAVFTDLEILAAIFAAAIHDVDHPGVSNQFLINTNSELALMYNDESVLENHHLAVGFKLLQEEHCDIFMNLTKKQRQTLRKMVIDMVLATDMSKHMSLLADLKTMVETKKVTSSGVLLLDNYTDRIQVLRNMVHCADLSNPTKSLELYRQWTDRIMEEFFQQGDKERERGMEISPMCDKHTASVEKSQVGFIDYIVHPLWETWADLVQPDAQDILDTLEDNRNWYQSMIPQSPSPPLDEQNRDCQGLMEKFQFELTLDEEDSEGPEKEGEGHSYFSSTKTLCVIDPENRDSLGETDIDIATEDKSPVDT
# Chain of Glucocorticoid receptor (Homo sapiens) (P04150 whole entry, looked up, the tested form may be a part): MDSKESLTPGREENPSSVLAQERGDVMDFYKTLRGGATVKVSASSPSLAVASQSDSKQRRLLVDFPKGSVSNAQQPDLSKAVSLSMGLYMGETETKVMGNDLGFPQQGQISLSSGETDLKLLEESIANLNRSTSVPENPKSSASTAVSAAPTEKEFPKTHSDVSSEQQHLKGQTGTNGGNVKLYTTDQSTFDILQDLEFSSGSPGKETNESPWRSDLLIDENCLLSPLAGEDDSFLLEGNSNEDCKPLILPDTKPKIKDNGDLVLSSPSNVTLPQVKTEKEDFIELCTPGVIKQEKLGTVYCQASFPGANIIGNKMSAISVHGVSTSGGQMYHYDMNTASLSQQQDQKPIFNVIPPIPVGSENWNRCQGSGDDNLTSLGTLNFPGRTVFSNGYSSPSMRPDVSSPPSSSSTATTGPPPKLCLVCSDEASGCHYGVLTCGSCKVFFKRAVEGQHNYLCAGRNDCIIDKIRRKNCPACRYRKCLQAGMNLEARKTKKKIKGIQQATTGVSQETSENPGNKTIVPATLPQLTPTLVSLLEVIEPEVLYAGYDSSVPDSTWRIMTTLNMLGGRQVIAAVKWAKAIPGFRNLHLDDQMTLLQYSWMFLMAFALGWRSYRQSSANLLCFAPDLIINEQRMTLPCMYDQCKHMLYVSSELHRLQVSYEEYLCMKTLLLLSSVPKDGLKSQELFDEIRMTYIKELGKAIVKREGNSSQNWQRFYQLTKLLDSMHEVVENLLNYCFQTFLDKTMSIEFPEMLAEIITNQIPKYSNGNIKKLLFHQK
# Chain of Guanine nucleotide-binding protein G(i) subunit alpha-1 (Homo sapiens) (P63096 whole entry, looked up): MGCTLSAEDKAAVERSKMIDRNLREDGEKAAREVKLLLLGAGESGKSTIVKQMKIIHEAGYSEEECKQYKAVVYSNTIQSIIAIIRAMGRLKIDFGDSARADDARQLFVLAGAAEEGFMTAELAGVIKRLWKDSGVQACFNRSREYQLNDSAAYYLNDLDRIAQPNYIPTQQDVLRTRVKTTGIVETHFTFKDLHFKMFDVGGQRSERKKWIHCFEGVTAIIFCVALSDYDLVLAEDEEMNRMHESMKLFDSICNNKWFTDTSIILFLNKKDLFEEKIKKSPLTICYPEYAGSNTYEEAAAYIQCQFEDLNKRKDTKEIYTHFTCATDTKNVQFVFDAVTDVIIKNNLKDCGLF
# Chain of Pyruvate kinase PKM (Homo sapiens) (P14618 whole entry, looked up): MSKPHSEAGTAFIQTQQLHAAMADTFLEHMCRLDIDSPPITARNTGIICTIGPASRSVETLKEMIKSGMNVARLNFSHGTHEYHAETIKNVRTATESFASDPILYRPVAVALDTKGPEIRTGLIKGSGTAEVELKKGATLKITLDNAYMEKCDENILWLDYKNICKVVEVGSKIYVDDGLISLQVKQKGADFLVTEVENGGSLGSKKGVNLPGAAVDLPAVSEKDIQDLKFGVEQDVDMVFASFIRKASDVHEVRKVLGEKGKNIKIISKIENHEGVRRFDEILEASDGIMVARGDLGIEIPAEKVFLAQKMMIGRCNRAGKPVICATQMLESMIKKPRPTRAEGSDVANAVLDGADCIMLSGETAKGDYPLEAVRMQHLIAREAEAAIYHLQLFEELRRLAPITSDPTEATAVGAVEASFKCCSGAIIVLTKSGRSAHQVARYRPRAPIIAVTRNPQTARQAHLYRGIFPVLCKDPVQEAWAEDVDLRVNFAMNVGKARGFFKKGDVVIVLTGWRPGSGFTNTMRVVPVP
# Chain of Cytochrome P450 2D6 (Homo sapiens) (P10635 whole entry, looked up): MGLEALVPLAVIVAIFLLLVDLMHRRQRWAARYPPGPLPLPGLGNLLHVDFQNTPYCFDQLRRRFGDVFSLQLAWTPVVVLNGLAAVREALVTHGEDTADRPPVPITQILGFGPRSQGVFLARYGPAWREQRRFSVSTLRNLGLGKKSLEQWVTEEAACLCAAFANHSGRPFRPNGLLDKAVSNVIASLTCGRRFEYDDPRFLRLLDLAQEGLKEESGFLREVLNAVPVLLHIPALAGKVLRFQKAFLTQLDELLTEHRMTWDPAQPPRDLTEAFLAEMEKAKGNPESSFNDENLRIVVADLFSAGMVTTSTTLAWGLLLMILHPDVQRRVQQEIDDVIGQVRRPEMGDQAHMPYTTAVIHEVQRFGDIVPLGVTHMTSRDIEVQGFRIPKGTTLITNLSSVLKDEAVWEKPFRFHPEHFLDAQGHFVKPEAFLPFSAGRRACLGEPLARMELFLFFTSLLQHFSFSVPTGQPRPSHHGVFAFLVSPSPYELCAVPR
# Chain of Pyruvate kinase (Leishmania mexicana) (Q27686 2-499 E452W): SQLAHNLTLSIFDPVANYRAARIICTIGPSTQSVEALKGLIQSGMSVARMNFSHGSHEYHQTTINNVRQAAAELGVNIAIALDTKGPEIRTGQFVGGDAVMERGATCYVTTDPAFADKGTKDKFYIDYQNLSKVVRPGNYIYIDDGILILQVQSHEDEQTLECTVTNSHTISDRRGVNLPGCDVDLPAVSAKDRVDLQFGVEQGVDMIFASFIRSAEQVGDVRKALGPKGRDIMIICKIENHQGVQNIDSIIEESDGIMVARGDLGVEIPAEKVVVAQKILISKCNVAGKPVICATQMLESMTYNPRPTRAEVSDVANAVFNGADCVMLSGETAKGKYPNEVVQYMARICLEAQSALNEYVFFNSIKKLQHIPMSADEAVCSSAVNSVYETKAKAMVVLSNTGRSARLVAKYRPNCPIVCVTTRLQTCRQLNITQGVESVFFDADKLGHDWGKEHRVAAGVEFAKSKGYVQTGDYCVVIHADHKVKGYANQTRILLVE
# Chain of Muscarinic acetylcholine receptor M1 (Rattus norvegicus) (P08482 whole entry, looked up): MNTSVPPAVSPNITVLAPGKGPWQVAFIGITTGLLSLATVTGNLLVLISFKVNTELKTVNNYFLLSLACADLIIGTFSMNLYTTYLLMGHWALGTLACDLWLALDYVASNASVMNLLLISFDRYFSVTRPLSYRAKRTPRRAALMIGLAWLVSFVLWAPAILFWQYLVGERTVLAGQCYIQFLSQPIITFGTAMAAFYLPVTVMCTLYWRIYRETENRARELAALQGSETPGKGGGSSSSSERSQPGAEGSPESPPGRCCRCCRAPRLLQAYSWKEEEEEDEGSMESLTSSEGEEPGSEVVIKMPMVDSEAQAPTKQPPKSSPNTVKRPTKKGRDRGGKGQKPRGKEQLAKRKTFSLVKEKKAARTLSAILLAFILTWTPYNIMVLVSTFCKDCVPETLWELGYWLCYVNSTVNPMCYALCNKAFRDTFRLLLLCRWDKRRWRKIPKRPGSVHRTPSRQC
smiles,measurement,setting,value
Oc1c(Cl)c(Cl)c(Cl)c(Cl)c1Cl (tested in a mixture with another compound),Potency,[1],> 11.4 µM
same,"activity change, negative = inhibition",[2]; [19],-9.55% [middle of 4 runs]
same,"activity, negative = inhibition",[3]; [19],-12.9% [middle of 4 runs]
same,Potency,[4],> 46 µM
same,Potency,[5],> 9.22 µM
same,"activity change, negative = inhibition",[6],0.344% [at 11.4 µM] [middle of 4 runs]
same,outcome,[7],inactive
C[C@@H](Cc1ccc(O)cc1)NC[C@@H](O)c1cc(O)cc(O)c1,"activity change, negative = inhibition",[2]; at 17.2 µM (top of the series),-20.6%
same,"activity change, negative = inhibition",[2]; at 38 µM (top of the series),-23%
same,Potency,[8],inactive
same,"activity change, negative = inhibition",[9]; at 17.2 µM (top of the series),-2.14%
same,"activity change, negative = inhibition",[9]; at 38 µM (top of the series),-6.03%
same,"activity, negative = inhibition",[3]; at 17.2 µM (top of the series),-8.37%
same,"activity, negative = inhibition",[3]; at 38 µM (top of the series),-28.1%
same,Potency,[4],> 46 µM and > 20.6 µM
same,Potency,[5],> 46 µM and > 20.6 µM
same,Potency,[6],inactive
same,outcome,[7],inactive
same,outcome,[10],inactive
same,outcome,[11],inactive
same,Potency,[12],inactive
same,outcome,[13],inactive
same,outcome,[14],inactive
N[C@H](Cn1cc(I)c(=O)[nH]c1=O)C(=O)O,"activity change, negative = inhibition",[2]; [19],10.7% [at 38 µM]
same,Potency,[8],inactive
same,"activity change, negative = inhibition",[9]; [19],-6.62% [at 38 µM]
same,"activity, negative = inhibition",[3]; [19],-6.5% [at 38 µM]
same,Potency,[4],> 46 µM
same,Potency,[5],> 46 µM
same,Potency,[6],inactive
same,outcome,[7],inactive
same,Potency,[15],inactive
same,Potency,[16],inactive
same,Potency,[17],inactive
COc1ccc2c(c1)[C@]13CCCC[C@@H]1[C@H](C2)NCC3,"activity change, negative = inhibition",[2]; [19],15.6% [at 38 µM]
same,"activity change, negative = inhibition",[9]; [19],4.42% [at 38 µM]
same,"activity, negative = inhibition",[3]; [19],-11.2% [at 38 µM]
same,Potency,[4],> 46 µM
same,Potency,[5],> 46 µM
same,Potency,[6],inactive
same,outcome,[7],inactive
same,outcome,[10],inactive
same,Potency,[18],inactive
same,Potency,[16],6.31 µM (active)
same,outcome,[11],inactive
same,Potency,[12],inactive
same,outcome,[13],inactive
same,outcome,[14],inactive
